Here are results for eleven molecules from ChEMBL document CHEMBL3988442, “University of Dundee, Small-Polar-MMV Screening Library” (2021).

For some of these results: Entries with a potency or affinity are not part of this list.

Parameters in all cases: scale not given: direction of the effect not stated beside the values
The target of assay [1] is Protein translocase subunit SecA (Escherichia coli (strain K12)) (UniProt P10408). Description: Assay to Identify E. coli SecA ATPase Inhibitors. It counts as functional. The conditions noted are these: 30 µM.
Assay [2] deals with T1, Ubiquitin-activating enzyme e1, putative (Leishmania donovani (strain BPK282A1)) (UniProt E9BSI1).
T1 sequence (whole entry): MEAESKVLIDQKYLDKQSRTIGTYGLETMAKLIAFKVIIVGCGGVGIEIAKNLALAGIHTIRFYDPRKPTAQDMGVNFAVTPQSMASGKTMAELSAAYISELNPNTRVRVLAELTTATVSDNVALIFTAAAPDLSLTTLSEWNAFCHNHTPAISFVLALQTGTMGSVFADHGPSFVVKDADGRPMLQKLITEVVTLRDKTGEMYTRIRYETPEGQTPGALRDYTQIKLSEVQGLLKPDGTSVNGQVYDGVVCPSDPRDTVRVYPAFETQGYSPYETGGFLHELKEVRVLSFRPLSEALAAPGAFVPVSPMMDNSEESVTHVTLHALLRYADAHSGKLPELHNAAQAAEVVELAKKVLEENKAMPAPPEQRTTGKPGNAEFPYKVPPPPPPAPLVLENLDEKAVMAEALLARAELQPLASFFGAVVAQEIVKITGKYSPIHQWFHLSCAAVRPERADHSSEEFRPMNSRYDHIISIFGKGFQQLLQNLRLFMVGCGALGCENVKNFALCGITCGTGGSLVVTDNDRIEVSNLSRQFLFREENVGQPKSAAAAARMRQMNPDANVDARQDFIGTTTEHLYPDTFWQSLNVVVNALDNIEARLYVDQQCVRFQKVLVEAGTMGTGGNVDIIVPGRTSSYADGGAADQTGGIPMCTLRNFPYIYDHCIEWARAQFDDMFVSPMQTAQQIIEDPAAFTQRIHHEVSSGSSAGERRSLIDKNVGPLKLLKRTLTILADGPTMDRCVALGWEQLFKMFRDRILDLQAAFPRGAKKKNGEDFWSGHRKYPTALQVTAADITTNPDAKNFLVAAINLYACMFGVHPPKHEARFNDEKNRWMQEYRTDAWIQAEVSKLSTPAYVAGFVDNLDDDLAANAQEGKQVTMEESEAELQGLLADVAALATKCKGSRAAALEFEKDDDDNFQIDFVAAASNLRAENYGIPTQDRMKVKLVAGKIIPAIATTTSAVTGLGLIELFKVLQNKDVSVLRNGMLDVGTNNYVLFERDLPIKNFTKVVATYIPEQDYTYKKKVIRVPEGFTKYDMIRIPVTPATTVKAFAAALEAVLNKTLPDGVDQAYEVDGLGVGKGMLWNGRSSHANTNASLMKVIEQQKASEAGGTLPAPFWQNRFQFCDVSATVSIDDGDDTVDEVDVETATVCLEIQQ
Description: Leishmania donovani Ubiquitin Activating Enzyme (LdE1). It counts as functional. Particulars: 30 µM.

Assay [3] has as its target AMP-activated protein kinase, AMPK (Homo sapiens) (UniProt P54646+O43741+P54619+Q9UGJ0+Q9Y478+Q13131+Q9UGI9). The experiment in a line: AMP-dependent Kinase enzyme assay. An in vitro enzyme assay that detects ADP turnover that is directly proportional to AMPK activity. This uses naive AMPK that is activated during the assay with MK-8722. It counts as functional. The conditions noted are these: 30 µM.

The target of assay [4] is Sialic acid-binding Ig-like lectin 9 (Homo sapiens) (UniProt Q9Y336). Description: Hs-Siglec9 ALPHAscreen SOP 20170721. The conditions noted are these: 10 µM.
For a further assay, the system named is Trypanosoma cruzi. Description: Trypanosoma cruzi phosphomannomutase and mannose-1-phosphate guanylyltransferase assay. Particulars: 10 µM. It counts as functional.
Assay [5] concerns the target T2, Arginase-2, mitochondrial (Homo sapiens) (UniProt P78540).
T2 sequence (whole entry): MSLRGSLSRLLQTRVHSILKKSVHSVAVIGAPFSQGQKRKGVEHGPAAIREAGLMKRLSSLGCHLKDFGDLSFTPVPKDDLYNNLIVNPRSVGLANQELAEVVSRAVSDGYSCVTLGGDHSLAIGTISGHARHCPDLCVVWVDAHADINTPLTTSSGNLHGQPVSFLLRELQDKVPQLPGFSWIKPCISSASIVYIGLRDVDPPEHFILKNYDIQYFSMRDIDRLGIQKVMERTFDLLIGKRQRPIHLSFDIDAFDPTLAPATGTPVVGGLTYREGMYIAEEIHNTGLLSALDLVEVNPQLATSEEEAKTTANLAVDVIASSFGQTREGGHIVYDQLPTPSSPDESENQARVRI
The experiment in a line: in vitro enzyme assay to detect the production of urea directly proportional to the activity of Arginase II. Further: in the data most compounds retested in dose-response had high values. It counts as functional. Particulars: 33.3 µM.

Assay [6] addresses T3, Proteasome subunit beta (Trypanosoma cruzi) (UniProt O96673).
T3 sequence (whole entry): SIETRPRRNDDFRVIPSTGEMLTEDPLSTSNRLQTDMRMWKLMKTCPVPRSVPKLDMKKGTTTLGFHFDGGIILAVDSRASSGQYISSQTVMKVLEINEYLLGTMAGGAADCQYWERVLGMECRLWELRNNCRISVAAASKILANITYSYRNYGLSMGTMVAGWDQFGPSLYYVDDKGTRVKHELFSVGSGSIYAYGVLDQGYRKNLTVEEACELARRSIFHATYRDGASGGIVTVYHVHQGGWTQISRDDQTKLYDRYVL
Description: Trypanosoma cruzi proteasome chymotrypsin-like activity (TcProtChymo) assay. Further: in the data most compounds retested in dose-response had high values. It counts as functional. Particulars: 9.37 µM.

The next assay is filed under the species Homo sapiens. Description: To identify inhibition of the IFN signalling (Jak-Stat) pathway via expression of an eGFP reporter gene under the control of an IFN-stimulated response element (ISRE) containing MxA promoter. The conditions noted are these: 30 µM. It counts as functional. (In general: A reporter such as luciferase makes a cellular process visible.)

The target of assay [7] is T4, Tyrosyl-tRNA synthetase, putative (Trypanosoma cruzi (strain CL Brener)) (UniProt Q4DSP6).
T4 sequence (whole entry): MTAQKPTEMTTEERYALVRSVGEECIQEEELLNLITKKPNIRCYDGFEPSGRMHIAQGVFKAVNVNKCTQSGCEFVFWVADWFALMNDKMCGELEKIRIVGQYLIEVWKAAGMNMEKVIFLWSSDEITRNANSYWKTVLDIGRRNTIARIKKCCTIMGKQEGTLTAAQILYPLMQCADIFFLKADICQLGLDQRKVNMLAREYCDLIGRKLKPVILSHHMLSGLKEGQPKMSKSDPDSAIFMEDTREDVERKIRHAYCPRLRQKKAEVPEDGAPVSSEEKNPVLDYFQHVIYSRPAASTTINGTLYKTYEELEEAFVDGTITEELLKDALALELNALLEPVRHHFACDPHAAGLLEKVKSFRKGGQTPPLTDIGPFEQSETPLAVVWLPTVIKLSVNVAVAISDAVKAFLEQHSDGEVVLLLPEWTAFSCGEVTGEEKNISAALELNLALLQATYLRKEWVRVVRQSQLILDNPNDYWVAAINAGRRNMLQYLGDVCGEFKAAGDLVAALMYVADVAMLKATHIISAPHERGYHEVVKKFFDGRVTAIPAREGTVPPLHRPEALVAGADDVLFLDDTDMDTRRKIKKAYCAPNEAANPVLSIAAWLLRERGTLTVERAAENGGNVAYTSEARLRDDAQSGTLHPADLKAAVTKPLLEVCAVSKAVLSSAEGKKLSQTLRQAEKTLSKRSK
Description: Trypanosoma cruzi tyrosyl tRNA synthetase (TcYRS) _High Tyrosine SOP. Further: in the data most compounds retested in dose-response had high values. It is filed as functional. The conditions noted are these: 30 µM.

The target in assay [8] is T4, Tyrosyl-tRNA synthetase, putative (Trypanosoma cruzi (strain CL Brener)). Description: Trypanosoma cruzi tyrosyl tRNA synthetase (TcYRS) SOP. It counts as functional. The conditions noted are these: 30 µM.
For assay [9], the target named is Chromo domain-containing protein 1 (Saccharomyces cerevisiae (strain ATCC 204508 / S288c) (Baker's yeast)) (UniProt P32657). The experiment in a line: ScCHD-1 Enzyme Inhibition Assay. Further: in the data most compounds retested in dose-response had high values. It counts as functional. The conditions noted are these: 30 µM.
Chromo domain-containing protein 1 (Saccharomyces cerevisiae (strain ATCC 204508 / S288c) (Baker's yeast)), sequence (P32657 whole entry, the tested form may be a part): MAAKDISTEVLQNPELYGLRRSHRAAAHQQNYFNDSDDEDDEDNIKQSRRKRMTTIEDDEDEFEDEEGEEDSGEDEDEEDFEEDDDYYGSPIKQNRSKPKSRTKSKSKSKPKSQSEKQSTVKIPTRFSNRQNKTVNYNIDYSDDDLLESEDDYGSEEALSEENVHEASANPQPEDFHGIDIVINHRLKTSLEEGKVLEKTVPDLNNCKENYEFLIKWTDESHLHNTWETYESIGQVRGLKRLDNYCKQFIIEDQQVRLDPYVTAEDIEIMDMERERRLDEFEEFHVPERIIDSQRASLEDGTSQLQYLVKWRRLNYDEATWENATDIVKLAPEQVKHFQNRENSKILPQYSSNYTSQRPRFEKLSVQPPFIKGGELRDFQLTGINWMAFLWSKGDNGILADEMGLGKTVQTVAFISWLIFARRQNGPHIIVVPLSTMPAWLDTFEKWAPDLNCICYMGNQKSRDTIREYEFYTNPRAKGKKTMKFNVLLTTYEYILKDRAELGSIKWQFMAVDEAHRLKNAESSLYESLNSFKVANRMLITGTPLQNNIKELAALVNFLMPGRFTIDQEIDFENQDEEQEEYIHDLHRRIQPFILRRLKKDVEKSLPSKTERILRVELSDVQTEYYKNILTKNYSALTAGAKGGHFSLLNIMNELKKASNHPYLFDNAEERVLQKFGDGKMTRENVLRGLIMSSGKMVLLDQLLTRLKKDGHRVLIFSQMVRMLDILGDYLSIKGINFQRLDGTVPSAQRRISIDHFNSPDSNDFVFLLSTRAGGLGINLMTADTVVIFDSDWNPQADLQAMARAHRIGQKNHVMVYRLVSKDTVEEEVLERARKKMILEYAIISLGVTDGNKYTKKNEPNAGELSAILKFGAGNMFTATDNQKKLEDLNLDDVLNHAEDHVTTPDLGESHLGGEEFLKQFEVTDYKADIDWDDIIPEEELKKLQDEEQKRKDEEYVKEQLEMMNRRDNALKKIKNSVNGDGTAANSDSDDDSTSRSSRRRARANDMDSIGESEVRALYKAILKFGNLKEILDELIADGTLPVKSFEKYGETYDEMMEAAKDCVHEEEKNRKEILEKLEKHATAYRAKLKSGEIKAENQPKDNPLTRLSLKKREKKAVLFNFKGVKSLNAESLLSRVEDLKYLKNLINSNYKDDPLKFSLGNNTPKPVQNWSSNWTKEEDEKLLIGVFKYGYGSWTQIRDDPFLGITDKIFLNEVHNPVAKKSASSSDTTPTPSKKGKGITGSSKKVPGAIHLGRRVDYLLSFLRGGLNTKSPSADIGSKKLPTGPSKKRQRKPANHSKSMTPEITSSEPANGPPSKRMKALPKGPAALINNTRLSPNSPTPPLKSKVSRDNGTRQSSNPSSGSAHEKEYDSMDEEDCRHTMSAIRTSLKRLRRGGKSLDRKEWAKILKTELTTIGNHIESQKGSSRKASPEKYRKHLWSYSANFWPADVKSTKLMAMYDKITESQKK

Protein translocase subunit SecA (Escherichia coli (strain K12)), sequence (P10408 whole entry): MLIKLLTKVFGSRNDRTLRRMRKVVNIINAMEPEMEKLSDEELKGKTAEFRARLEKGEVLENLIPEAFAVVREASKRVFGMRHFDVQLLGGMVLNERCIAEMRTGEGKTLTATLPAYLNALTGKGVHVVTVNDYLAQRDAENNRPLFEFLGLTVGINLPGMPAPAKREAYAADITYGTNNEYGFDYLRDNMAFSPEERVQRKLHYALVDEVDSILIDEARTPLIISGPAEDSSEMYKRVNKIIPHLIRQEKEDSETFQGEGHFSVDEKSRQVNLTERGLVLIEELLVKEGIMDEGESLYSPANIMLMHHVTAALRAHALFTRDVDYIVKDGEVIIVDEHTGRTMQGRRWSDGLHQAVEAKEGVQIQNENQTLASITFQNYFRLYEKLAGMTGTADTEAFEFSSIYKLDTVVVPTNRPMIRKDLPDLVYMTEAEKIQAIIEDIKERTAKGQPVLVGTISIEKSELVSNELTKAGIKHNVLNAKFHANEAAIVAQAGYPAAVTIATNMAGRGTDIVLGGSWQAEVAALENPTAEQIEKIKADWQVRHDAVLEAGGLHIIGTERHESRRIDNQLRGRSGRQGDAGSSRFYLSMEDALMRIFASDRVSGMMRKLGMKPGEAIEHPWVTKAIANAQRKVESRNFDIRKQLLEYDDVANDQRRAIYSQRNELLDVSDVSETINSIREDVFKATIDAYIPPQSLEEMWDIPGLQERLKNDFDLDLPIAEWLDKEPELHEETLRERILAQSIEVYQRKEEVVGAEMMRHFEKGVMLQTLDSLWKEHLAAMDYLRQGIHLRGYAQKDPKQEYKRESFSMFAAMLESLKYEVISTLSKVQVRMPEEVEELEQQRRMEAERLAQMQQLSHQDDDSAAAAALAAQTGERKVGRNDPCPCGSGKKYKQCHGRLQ
Sialic acid-binding Ig-like lectin 9 (Homo sapiens), sequence (Q9Y336 whole entry): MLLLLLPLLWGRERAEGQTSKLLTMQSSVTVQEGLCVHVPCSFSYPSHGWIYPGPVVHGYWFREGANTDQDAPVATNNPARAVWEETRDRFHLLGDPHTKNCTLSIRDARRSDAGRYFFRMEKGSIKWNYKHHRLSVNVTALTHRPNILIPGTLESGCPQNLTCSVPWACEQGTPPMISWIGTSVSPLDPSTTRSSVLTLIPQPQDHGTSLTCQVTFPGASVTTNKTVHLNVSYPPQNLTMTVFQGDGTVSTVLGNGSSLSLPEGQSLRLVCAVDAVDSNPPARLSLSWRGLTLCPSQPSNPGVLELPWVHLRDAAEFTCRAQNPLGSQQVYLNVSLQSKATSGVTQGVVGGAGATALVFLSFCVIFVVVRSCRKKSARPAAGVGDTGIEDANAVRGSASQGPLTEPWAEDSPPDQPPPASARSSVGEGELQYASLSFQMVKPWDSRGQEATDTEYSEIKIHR

`c1ccc(Cn2ccnc2CN2CCOC(Cn3cccn3)C2)cc1` (stereo unspecified): the Percent Effect in assay [1] was -9.1%; in assay [2], 3.8%; in [3], 9.54%; in [4] it was 2.25%; in the assay with Trypanosoma cruzi, -7.69%; in assay [5] it was -5.81%. The Percent Effect is 4.12% in assay [6]; 2.94% in the assay filed under Homo sapiens; 8.33% in assay [7]; 17.7% in assay [8]; -16.1% in assay [9].

Take `CCc1ccc(-n2c(=O)[nH]c3nc(N4CCSCC4)ncc3c2=O)cc1`: the Percent Effect in assay [1] is -2.14%; in assay [2], 21.1%; in assay [3], 0.234%; in assay [4], -5.88%; in the assay with Trypanosoma cruzi, 1.85%; in [5], 5.92%. The Percent Effect is 15.8% in [6]; -2.32% in the assay filed under Homo sapiens; 0% in assay [7]; 5.2% in assay [8]; 45.8% in assay [9].

As to `CC(O)CC(C)(C)CNC(=O)NCc1cccc(-n2cncn2)c1` (stereo unspecified), the Percent Effect in [1] was -3.57%; in assay [2], -2.7%; in assay [3], -0.791%; in assay [4], 7.51%; with Trypanosoma cruzi, 2.64%; in assay [5], 4.22%. The Percent Effect in assay [6] is 9.53%; in the assay listed under Homo sapiens, -9.29%; in [7], 0%; in assay [8], 1.24%; in assay [9], -0.141%.

Regarding `CC(=O)N1CCN(C)CC(COCc2ccccc2)C1` (stereo unspecified), the Percent Effect in assay [1] was -5.71%; in assay [2], 12.2%; in [3], 7.92%; in [4], 3.51%; in the assay with Trypanosoma cruzi, 4.54%; in assay [5] it was -2.09%. The Percent Effect in assay [6] was -1.09%; in the assay listed under Homo sapiens, 6.97%; in [7] it was 4.3%; in [8], 6.49%; in [9] it was -11.4%.

Regarding `COCC1c2c(cnn2CC2CC2)CCN1Cc1cccs1` (stereo unspecified), the Percent Effect was -0.701% in [1]; -5.33% in assay [2]; 6.98% in assay [3]; 7.58% in assay [4]; -2.51% with Trypanosoma cruzi; -9.5% in [5]. The Percent Effect is 10.1% in assay [6]; -16.5% in the assay listed under Homo sapiens; 3.12% in assay [7]; -2.5% in assay [8]; -3.74% in assay [9].

On to `Cc1csc2nc3n(c(=O)c12)CCN(C(=O)c1ccncc1)CC3`, for which the Percent Effect was -6.48% in assay [1]; 20.3% in assay [2]; 7.17% in assay [3]; -3.24% in [4]; 1.78% in the assay with Trypanosoma cruzi; -2.09% in assay [5]. Further, the Percent Effect in assay [6] is 9.83%; in the assay listed under Homo sapiens it was 12.7%; in assay [7], 2.15%; in assay [8], 11.7%; in assay [9], -13.5%.

In the case of `Cc1ccccc1-n1ncc(C(=O)N2CCCC2c2cnn(C)c2)c1C` (stereo unspecified), the Percent Effect is -1.92% in assay [1]; 10.8% in assay [2]; -5.91% in assay [3]; -5.79% in assay [4]; 7.71% in the assay on Trypanosoma cruzi; -0.924% in [5]. Besides, the Percent Effect in assay [6] is 5.57%; in the assay filed under Homo sapiens it was -8.29%; in assay [7], 3.96%; in assay [8] it was 18.3%; in [9], -5.96%.

As to `CC(C)Nc1nc2c(cc1C(=O)NCC1CC1)CCNCC2`, the Percent Effect in [1] is -1.6%; in assay [2], 10.7%; in assay [3] it was 6.52%; in assay [4] it was 7.51%; in the assay on Trypanosoma cruzi it was -2.9%; in assay [5] it was -29.2%. Moreover, the Percent Effect in assay [6] was 8.55%; in the assay listed under Homo sapiens, -6.96%; in assay [7], 7.29%; in assay [8], 5%; in [9], -10.3%.

In the case of `CCOCCCNC(=O)c1cn(CC)nc1C`, the Percent Effect in assay [1] is -3.21%; in assay [2], 20%; in assay [3], -2.97%; in assay [4] it was -1.34%; in the assay on Trypanosoma cruzi it was 0.982%; in [5], 1.58%. Besides, the Percent Effect in assay [6] is 15.3%; in the assay filed under Homo sapiens it was 16.9%; in assay [7], 6.35%; in assay [8], 17.9%; in [9], -9.37%.

As for `CCOCC1CN(C(=O)CS(C)(=O)=O)Cc2cnn(C)c21` (stereo unspecified), the Percent Effect in assay [1] is -1.67%; in [2], 2.67%; in assay [3] it was -16.6%; in assay [4], 8.66%; with Trypanosoma cruzi it was -3.28%; in [5] it was -11.3%. Also, the Percent Effect was 4.27% in assay [6]; 1.39% in the assay filed under Homo sapiens; 2.08% in [7]; 2.5% in assay [8]; -6.62% in [9].

On to `CCCn1[nH]cc/c1=N\C(=O)CN1CCCC1c1c(C)nn(C)c1C` (stereo unspecified), for which the Percent Effect in assay [1] is -4.29%; in assay [2] it was 2.7%; in assay [3], -27.7%; in [4] it was 15.7%; with Trypanosoma cruzi it was 7.45%; in assay [5], 6.81%. For the same molecule, the Percent Effect was 3.78% in [6]; -0.266% in the assay listed under Homo sapiens; 3.45% in assay [7]; 13.6% in assay [8]; -10.6% in [9].
